# Where “and” joins values, the source holds several entries; their conditions need not be identical. Equal entries are not always repeated. Inconclusive results are not listed. Calls of active or inactive are those of the source. Unless noted, how the calls were made is not given here.
# Assays:
# [1] = modulation of C. elegans fzo-1 (AID 1259413);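 further: fzo-1 mutant C. elegans worms in liquid wells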; settings: C. elegans fzo-1 modulator screen, mean read-out; stronger effect = higher value
# [2] = system: Aerobactin synthetase IucA (Klebsiella pneumoniae); test: inhibition of K. pneumoniae IucA enzyme – biochemical, Tocris library, absorbance (AID 1345561); settings: purified IucA enzyme assay, absorbance (OD) read-out; stronger effect = lower value;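 tested at 8 µM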;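 further: 100% = enzyme without compound and 0% = no enzyme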
# [3] = viability loss with induced miR-34 in A549 – imaging, A549 dox-inducible miR-34, nuclei and caspase counts, primary screen (AID 1347080;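 active means compounds whose cell count with miR-34 switched on is under 0.7 times the count with it off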); settings: A549 miR-34 inducible, Hoechst nuclei count, 48 h
# [4] = EMT-state selective cytotoxicity in co-culture – imaging, PC-3E GFP, TEM4-18 mCherry, primary screen (AID 1345086;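 active means compounds killing one labelled cell type while sparing the other, by normalised counts and ratio limits, not self-fluorescent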;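 on all read-outs here: cells exposed to compound for 72 h before imaging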;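 on red/green cell ratio (normalised): normalised mesenchymal count divided by normalised epithelial count so high means epithelial killing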); settings: PC-3E GFP / TEM4-18 mCherry co-culture, imaging cell counts, at 1 µM; for red/green cell ratio (normalised): actives lie on both sides, counts scaled to control wells, 1 = unselective
# [5] = blockers of cellular phospholipid synthesis – cell-based, LOPAC library, screen 4, primary screen (AID 1347384); settings: animal cells, phospholipid biosynthesis inhibition screen; at 10 µM
# [6] = MELAS cybrid and Rieske KO viability enhancers – cell-based, MELAS cybrids, Rieske KO mouse fibroblasts, CellTiter-Glo, primary screen (AID 1508586;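 active means mean z-score across replicates of 1.96 or higher in either the MELAS or the Rieske mutant cell line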;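 further: z relative to plate mean and SD of compound and empty wells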); settings: low glucose
# [7] = viability loss in pontine glioma line – cell-based, SU-DIPG-XVII, MIPE5.0, CellTiter-Glo, qHTS, dose response (AID 1347060; cut-off not given, nearly all actives have AC50 up to about 26 µM;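 on AC50: cells exposed to compound for 48 hours before viability readout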); settings: CellTiter-Glo ATP luminescence
# [8] = JHH-DIPG-1 glioma cell viability, MIPE5.0 library, CellTiter-Glo luminescence, qHTS (AID 1347067; cut-off not given, nearly all actives have AC50 up to about 26 µM;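 further: cells exposed to compound for 48 hours before readout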); settings: JHH-DIPG-1 glioma viability, CellTiter-Glo ATP luminescence
# [9] = compounds altering HSF1 focus formation in cells – imaging, Selleck Cancer Library (AID 1347162; in the data active means plate-normalised HSF1 focus index below about 0.46); settings: human cells, HSF1 nuclear foci imaging, at 10 µM; SSMD: measured here: HSF1 foci SSMD mean; cell count: measured here: cell number; plate-normalised HSF1 focus index: stronger effect = lower value
# [10] = viability loss in pontine glioma line – cell-based, SU-DIPG-XIII, MIPE4.0, CellTiter-Glo, qHTS, dose response (AID 1347061; cut-off not given, nearly all actives have AC50 up to about 37 µM;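 further: cells exposed to compound for 48 hours before readout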); settings: CellTiter-Glo ATP luminescence
# [11] = viability loss in pontine glioma line – cell-based, JHH-DIPG-1, MIPE4.0, CellTiter-Glo, qHTS, dose response (AID 1347062; cut-off not given, nearly all actives have AC50 up to about 27 µM); settings: JHH-DIPG-1 viability, CellTiter-Glo ATP luminescence
# [12] = viability loss in pontine glioma line – cell-based, SU-DIPG-IV, MIPE4.0, CellTiter-Glo, qHTS, dose response (AID 1347063; cut-off not given, nearly all actives have AC50 up to about 30 µM;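 further: compound exposure lasted 48 hours before the viability readout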); settings: CellTiter-Glo ATP luminescence
# [13] = viability loss in pontine glioma line – cell-based, SU-DIPG-XIII, MIPE5.0, CellTiter-Glo, qHTS, dose response (AID 1347064; cut-off not given, nearly all actives have AC50 up to about 23 µM); settings: CellTiter-Glo ATP luminescence
# [14] = growth inhibition of DIPG cells – cell-based, MIPE4.0 library, CellTiter-Glo luminescence, qHTS (AID 1347066; cut-off not given, nearly all actives have AC50 up to about 30 µM;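 further: cells exposed to compound for 48 hours before readout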); settings: SU-DIPG-VI viability, CellTiter-Glo ATP luminescence
# [15] = growth inhibition of DIPG cells – cell-based, MIPE5.0 library, qHTS (AID 1347068; cut-off not given, nearly all actives have IC50 up to about 30 µM); settings: SU-DIPG-XXV viability
# [16] = stronger effect = lower value, cell number ratio, induced over uninduced
# [17] = measured here: relative caspase fold change +Dox/-Dox
# [18] = measured here: total cells with miR-34 induction, stronger effect = lower value
# [19] = measured here: total cells without miR-34 induction
# [20] = measured here: epithelial PC-3E GFP cell survival
# [21] = measured here: mesenchymal TEM4-18 mCherry cell survival
# [22] = MELAS cybrid survival, CellTiter-Glo 48 h, stronger effect = higher value
# [23] = Rieske KO mouse fibroblast survival, CellTiter-Glo 72 h
structure (smiles),measurement,setting,value
O=C(c1ccc(F)cc1)C1CCN(CCn2c(=S)[nH]c3ccccc3c2=O)CC1,mean signal,[1],246 (inactive)
same,remaining activity,[2],106% (inactive)
same,fold change,[3]; [16],0.921 (inactive) and 0.889 (inactive)
same,fold change,[3]; [17],1.65 and 1.01
same,cell count,[3]; [18],8480 and 7360
same,cell count,[3]; [19],9210 and 8290
O=C(CCNNC(=O)c1ccncc1)NCc1ccccc1,mean signal,[1],273 (inactive)
same,red/green cell ratio (normalised),[4],1.02 (inactive)
same,normalised cell number,[4]; [20],1.02
same,normalised cell number,[4]; [21],1.04
same,outcome,[5],inactive
same,z-score,[6]; [22],-0.952 (inactive) and 0.716 (inactive)
same,z-score,[6]; [23],-0.171 and 0.697
OCCOCCN1CCN(C2=Nc3ccccc3Sc3ccccc32)CC1,mean signal,[1],248 (inactive)
same,red/green cell ratio (normalised),[4],0.87 (inactive)
same,normalised cell number,[4]; [20],1.08
same,normalised cell number,[4]; [21],0.94
same,z-score,[6]; [22],-0.365 (inactive) and 0.666 (inactive) and 0.0103 (inactive)
same,z-score,[6]; [23],-0.209 and 0.244 and 1.08
Clc1ccc2c(c1)CCc1cccnc1C2=C1CCNCC1,mean signal,[1],228 (inactive)
same,red/green cell ratio (normalised),[4],0.84 (inactive) and 1.39 (inactive)
same,normalised cell number,[4]; [20],1.16 and 0.83
same,normalised cell number,[4]; [21],0.98 and 1.15
same,z-score,[6]; [22],-0.116 (inactive) and -0.424 (inactive) and -0.172 (inactive)
same,z-score,[6]; [23],-0.231 and 0.543 and -0.35
COc1ccc(C(=O)NCc2ccc(OCCN(C)C)cc2)cc1OC,mean signal,[1],262 (inactive)
same,red/green cell ratio (normalised),[4],0.88 (inactive)
same,normalised cell number,[4]; [20],1.24
same,normalised cell number,[4]; [21],1.1
same,fold change,[3]; [16],0.832 (inactive) and 1.01 (inactive) and 0.841 (inactive)
same,fold change,[3]; [17],0.68 and 1.38 and 1.73
same,cell count,[3]; [18],8010 and 10500 and 9070
same,cell count,[3]; [19],9630 and 10400 and 10800
same,z-score,[6]; [22],0.424 (inactive) and 1.16 (inactive)
same,z-score,[6]; [23],-0.0117 and -0.161
Nc1nc(F)nc2c1ncn2[C@@H]1O[C@H](CO)[C@@H](O)[C@@H]1O,mean signal,[1],243 (inactive)
same,remaining activity,[2],101% (inactive)
same,AC50,[7],10.5 µM (active)
same,outcome,[8],inactive
same,fold change,[3]; [16],1.1 (inactive) and 1.04 (inactive)
same,fold change,[3]; [17],0.763 and 0.78
same,cell count,[3]; [18],2060 and 1630
same,cell count,[3]; [19],1870 and 1560
same,SSMD,[9],0.111
same,cell count,[9],6840
same,plate-normalised HSF1 focus index,[9],1.01 (inactive)
same,z-score,[6]; [22],4.36 (active)
same,z-score,[6]; [23],1.07
CCN(CC)CCNC(=O)c1cc(Cl)c(N)cc1OC,mean signal,[1],245 (inactive)
same,red/green cell ratio (normalised),[4],1.02 (inactive)
same,normalised cell number,[4]; [20],1.09
same,normalised cell number,[4]; [21],1.12
same,outcome,[5],inactive
same,z-score,[6]; [22],-1.13 (inactive) and 0.206 (inactive) and 0.37 (inactive)
same,z-score,[6]; [23],-0.268 and 0.0241 and 0.87
CC(=O)NS(=O)(=O)c1ccc(N)cc1,mean signal,[1],275 (inactive)
same,red/green cell ratio (normalised),[4],1.56 (inactive)
same,normalised cell number,[4]; [20],0.84
same,normalised cell number,[4]; [21],1.31
same,z-score,[6]; [22],-0.241 (inactive) and 0.341 (inactive)
same,z-score,[6]; [23],-0.167 and 0.175
CCOC(=O)C1=C(C)NC(C)=C(C(=O)OC)C1c1cccc(Cl)c1Cl (stereo not given),mean signal,[1],217 (inactive)
same,red/green cell ratio (normalised),[4],1.08 (inactive)
same,normalised cell number,[4]; [20],1.11
same,normalised cell number,[4]; [21],1.2
same,outcome,[5],inactive
same,z-score,[6]; [22],-0.244 (inactive) and -0.163 (inactive) and -0.233 (inactive)
same,z-score,[6]; [23],-0.0889 and -0.113 and 0.553
C[n+]1ccccc1/C=N/O,mean signal,[1],252 (inactive)
same,red/green cell ratio (normalised),[4],0.85 (inactive)
same,normalised cell number,[4]; [20],1.37
same,normalised cell number,[4]; [21],1.16
same,fold change,[3]; [16],0.951 (inactive) and 0.91 (inactive)
same,fold change,[3]; [17],1.53 and 0.982
same,cell count,[3]; [18],10700 and 9130
same,cell count,[3]; [19],11200 and 10000
same,z-score,[6]; [22],0.437 (inactive)
same,z-score,[6]; [23],-0.00254
O=C1N(c2ccccc2)c2ccccc2C1(Cc1ccncc1)Cc1ccncc1,mean signal,[1],247 (inactive)
same,remaining activity,[2],110% (inactive)
same,outcome,[7],inactive
same,outcome,[10],inactive
same,outcome,[11],inactive
same,outcome,[12],inactive
same,outcome,[13],inactive
same,outcome,[14],inactive
same,outcome,[8],inactive
same,outcome,[15],inactive
same,fold change,[3]; [16],1.1 (inactive) and 0.81 (inactive) and 0.995 (inactive)
same,fold change,[3]; [17],1.28 and 1.84 and 1.46
same,cell count,[3]; [18],10000 and 7730 and 7820
same,cell count,[3]; [19],9180 and 9540 and 7860
same,outcome,[5],inactive
CN1[C@@H]2CC[C@H]1CC(OC(=O)c1c[nH]c3ccccc13)C2 (stereo not given in full),mean signal,[1],271 (inactive)
same,remaining activity,[2],107% (inactive)
same,outcome,[11],inactive
same,outcome,[12],inactive
same,outcome,[14],inactive
same,fold change,[3]; [16],0.918 (inactive) and 0.888 (inactive)
same,fold change,[3]; [17],1.65 and 1.61
same,cell count,[3]; [18],8920 and 10100
same,cell count,[3]; [19],9710 and 11400
same,z-score,[6]; [22],0.412 (inactive)
same,z-score,[6]; [23],0.0805
C[C@@H]1CN(CCCn2c3ccccc3c3ccccc32)C[C@H](C)N1,mean signal,[1],203 (inactive)
same,remaining activity,[2],123% (inactive)
same,fold change,[3]; [16],0.959 (inactive)
same,fold change,[3]; [17],0.675
same,cell count,[3]; [18],8000
same,cell count,[3]; [19],8340
C[C@H]1COc2c(C3(N)CC3)c(F)cc3c(=O)c(C(=O)O)cn1c23,mean signal,[1],269 (inactive)
same,red/green cell ratio (normalised),[4],1.3 (inactive) and 0.88 (inactive)
same,normalised cell number,[4]; [20],0.98 and 1.07
same,normalised cell number,[4]; [21],1.28 and 0.94
same,fold change,[3]; [16],0.94 (inactive) and 0.878 (inactive)
same,fold change,[3]; [17],0.784 and 0.738
same,cell count,[3]; [18],8060 and 10100
same,cell count,[3]; [19],8570 and 11500
same,z-score,[6]; [22],0.246 (inactive)
same,z-score,[6]; [23],-0.0845

# From PubChem BioAssay
